The text below walks through data of PubChem BioAssay (EPA / NIEHS).

Molecules are shown by their SMILES. Calls of active or inactive are those of the source. How the source made its calls: active means hit-call score of the fitted dose curve at least 0.9, where 1 is the maximum; inactive means score below 0.9.

The nature of assay [1]: APR_HepG2_NuclearSize_24hr: Apredica 24-hour HepG2 Assay for Nuclear Size (AID 2282907). The conditions noted are these: high-content imaging, actives raise or lower the signal. A digest of the protocol:
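After fixation and permeabilization, 24-hr-treated HepG2 cells were stained with Hoechst 33342 and imaged on an ArrayScan (20x). Doses spanned 0.39–200 uM in duplicate. Nuclear diameter changes in either direction were fitted relative to 0.5% DMSO controls.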

Assay [2] in a line: APR_HepG2_CellLoss_24hr: Apredica 24-hour HepG2 Assay for Cell Loss (AID 2282908).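 On AC50: fit in both directions so a hit may be cell loss or gain.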 The conditions noted are these: high-content imaging. A digest of the protocol: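 Duplicate wells received compound at ten concentrations (0.39–200 uM; final DMSO 0.5% v/v). After fixation with formaldehyde, nuclei stained with Hoechst 33342 were imaged at 20x. Loss or gain of cell count was fitted relative to DMSO controls.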

The nature of assay [3]: APR_HepG2_MicrotubuleCSK_24hr: Apredica 24-hour HepG2 Assay for Microtubule CSK Stabilty (AID 2282909). The conditions noted are these: HepG2 microtubule cytoskeleton imaging, actives raise or lower the signal. A digest of the protocol:
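Microtubule stability is scored from tubulin immunofluorescence in fixed HepG2 cells imaged at 20x. Cells receive ten compound concentrations up to 200 uM for 24 h; taxol and DMSO serve as positive and negative controls.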

Assay [4] can be described thus: APR_HepG2_MitoticArrest_24hr: Apredica 24-hour HepG2 Assay for Mitotic Arrest (AID 2282910). To be noted: high-content imaging, actives raise or lower the signal. Summed up:
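High-content imaging of fixed HepG2 cells labeled with Hoechst 33342 and anti-phospho-histone H3, after 24 h treatment. Ten concentrations 0.39 to 200 uM in duplicate, final DMSO 0.5%; changes fitted both directions relative to DMSO.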

The nature of assay [5]: APR_HepG2_MitoMembPot_24hr: Apredica 24-hour HepG2 Assay for Mitochondrial Membrane Potential (AID 2282911). The conditions noted are these: imaging, actives raise or lower the signal. Summed up: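 HepG2 cells exposed 24 h to 0.39–200 uM compounds in duplicate, 0.5% v/v DMSO final. MitoTracker Red CMXRos 250 nM loaded 30 min before formaldehyde fixation; high-content imaging at 20x, bidirectional fit versus DMSO.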

Assay [6] can be described thus: APR_HepG2_MitoMass_24hr: Apredica 24-hour HepG2 Assay for Mitochondrial Mass (AID 2282912). To be noted: high-content imaging, actives raise or lower the signal. Summed up: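 Readout: fluorescence of MitoTracker Red CMXRos (250 nM, added 30 min pre-fixation) in fixed HepG2 cells imaged by HCS. Exposure lasted 24 hr at 0.39–200 uM; increases and decreases were both fitted relative to DMSO.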

Assay [7] in a line: APR_HepG2_p53Act_24hr: Apredica 24-hour HepG2 Assay for p53 Activation (AID 2282913).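 Further: p53 protein immunofluorescence averaged per cell in HepG2 with Hoechst nuclei.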 The conditions noted are these: high-content imaging, actives raise or lower the signal. Summed up:
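HepG2 cells exposed 24 h to compounds at 0.39–200 uM in duplicate, 0.5% v/v DMSO final; fixed, permeabilized, stained with anti-p53 antibody and Hoechst 33342; fluorescence imaging; bidirectional curve fit versus DMSO.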

Assay [8] can be described thus: APR_HepG2_P-H2AX_72hr: Apredica 72-hour HepG2 Assay for H2AX Phosphorylation (AID 2282916).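 Further: phospho-histone H2A.x immunostain intensity per cell marking DNA damage.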 The conditions noted are these: imaging, actives raise or lower the signal. Summed up: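 Phospho-H2A.x imaging endpoint in HepG2 after 72 hr compound exposure (0.39–200 uM, duplicate wells). Activity derived by bidirectional curve fitting with DMSO as baseline.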
A short description of assay [9]: APR_HepG2_MitoMembPot_72hr: Apredica 72-hour HepG2 Assay for Mitochondrial Membrane Potential (AID 2282917). To be noted: imaging, actives raise or lower the signal. A digest of the protocol:
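Membrane potential read by MitoTracker Red CMXRos (250 nM, 30 min, pre-fixation) fluorescence imaging of HepG2 after 72 hr exposure. Ten concentrations, 0.39–200 uM, duplicate wells, 0.5% DMSO; fitted in both directions against DMSO baseline.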

Assay [10] is described as follows: APR_HepG2_MicrotubuleCSK_72hr: Apredica 72-hour HepG2 Assay for Microtubule CSK Stabilty (AID 2282919). The conditions noted are these: HepG2 microtubule cytoskeleton, high-content imaging, actives raise or lower the signal. A digest of the protocol: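 High-content imaging of alpha-tubulin staining in fixed HepG2 cells after 72 hr treatment with ten concentrations from 0.39 to 200 uM (0.5% DMSO). Fitting was bidirectional against DMSO; taxol served as positive control.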

Assay [11] is described as follows: APR_HepG2_P-H2AX_24hr: Apredica 24-hour HepG2 Assay for H2AX Phosphorylation (AID 2282920). To be noted: high-content imaging, actives raise or lower the signal. A digest of the protocol:
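HepG2 cells dosed 24 h at 0.39–200 uM (10 points, duplicate, 0.5% DMSO final). Formaldehyde-fixed and permeabilized, then immunostained for phospho-H2A.x with Hoechst. Fluorescence quantified by high-content imaging, fitted bidirectionally versus DMSO.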

Assay [12] in a line: APR_HepG2_StressKinase_72hr: Apredica 72-hour HepG2 Assay for Stress Kinase (AID 2282921). The conditions noted are these: HepG2 stress kinase (phospho-c-Jun) imaging, actives raise or lower the signal. A digest of the protocol:
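Stress kinase signal reflects nuclear phospho-c-Jun staining in fixed, permeabilized cells exposed 72 h to compound at 0.39–200 uM; DMSO-normalized, fitted for increases or decreases.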

A short description of assay [13]: APR_HepG2_StressKinase_24hr: Apredica 24-hour HepG2 Assay for Stress Kinase (AID 2282922). To be noted: HepG2 stress kinase (phospho-c-Jun) imaging, actives raise or lower the signal. Summed up: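 High-content imaging of phospho-c-Jun immunofluorescence in fixed, permeabilized HepG2 cells after 24 h dosing. Ten concentrations, 0.39 to 200 uM, run in duplicate at 0.5% v/v DMSO; gain or loss of signal versus DMSO.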

A short description of assay [14]: APR_HepG2_MitoMass_72hr: Apredica 72-hour HepG2 Assay for Mitochondrial Mass (AID 2282924).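 Further: MitoTracker Red CMXRos stain intensity per cell imaged as mitochondrial mass.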 To be noted: high-content imaging, actives raise or lower the signal. A digest of the protocol:
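Readout is imaged MitoTracker Red (250 nM, 30 min, pre-fixation) signal, fitted bidirectionally against DMSO baseline. Human HepG2 liver cells received compound 0.39–200 uM in duplicate for 72 hr, final DMSO 0.5%.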

Assay [15] is described as follows: APR_HepG2_NuclearSize_72hr: Apredica 72-hour HepG2 Assay for Nuclear Size (AID 2282925). The conditions noted are these: high-content imaging, actives raise or lower the signal. Summed up:
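Nuclear size was read by high-content imaging of Hoechst 33342 stain after formaldehyde fixation. Compounds ran 72 h on HepG2 at 0.39 to 200 uM, with final DMSO 0.5% v/v. Curves fitted both directions relative to DMSO control.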

Assay [16] in a line: APR_HepG2_MitoticArrest_72hr: Apredica 72-hour HepG2 Assay for Mitotic Arrest (AID 2282918). The conditions noted are these: high-content imaging, actives raise or lower the signal. Summed up:
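HepG2 cells treated 72 h at 0.39–200 uM, 0.5% DMSO final; formaldehyde-fixed, stained with Hoechst 33342 and phospho-histone H3 antibody, imaged by high-content fluorescence; bidirectional fit versus DMSO.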

The nature of assay [17]: APR_HepG2_p53Act_72hr: Apredica 72-hour HepG2 Assay for p53 Activation (AID 2282923).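 Further: average cellular p53 protein immunofluorescence intensity in HepG2 cells.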 The conditions noted are these: high-content imaging, actives raise or lower the signal. Summed up: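 Fixed-cell p53 staining (sheep primary, Cy5 secondary) measured by fluorescence imaging following 72 hr treatment at 0.39–200 uM in 0.5% DMSO; DMSO served as negative control and baseline.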

On to `Cc1ccccc1[N+](=O)[O-]`, for which the compound was classed as inactive in assay [1], in [2], in assay [3], in [4], in [5] and in [6]. Moreover, the result in [7], in assay [8], in [9], in [10], in assay [11] and in assay [12] was inactive. Further, the outcome in assay [13], in assay [14] and in [15] was inactive.

Take `C1CC2OC2CC1C1CO1` (configuration not stated): the result in [1], in assay [2], in assay [3], in assay [4], in assay [5] and in assay [6] was inactive. For the same compound, the compound was classed as inactive in assay [7], in assay [8], in assay [9], in assay [10], in assay [11] and in [12]. In addition, the compound was called inactive in assay [13], in assay [14] and in [15].

With `CCCN(CCC)N=O`, the outcome in [1], in [2], in assay [3], in [4], in [5] and in assay [6] was inactive. Moreover, the compound was called inactive in assay [7], in assay [8], in assay [9], in assay [10], in [11] and in [12]. Also, the outcome in assay [13], in assay [14] and in assay [15] was inactive.

As to `Oc1ccc(C(c2ccc(O)cc2)(C(F)(F)F)C(F)(F)F)cc1`, the outcome in [1], in assay [2], in [3], in [4], in assay [5] and in assay [6] was inactive. The result in [7], in assay [8], in [9], in assay [16], in [10] and in [11] was inactive. In addition, the call in assay [12], in assay [13], in [17], in assay [14] and in [15] was inactive.

`O=C(O)C(F)(F)C(F)(F)C(F)(F)C(F)(F)C(F)(F)F`: the compound was called inactive in [1], in assay [2], in assay [3], in assay [4], in assay [5] and in assay [6]. Further, the result in [7], in assay [8], in assay [9], in [16], in [10] and in assay [11] was inactive. Moreover, the compound was called inactive in assay [12], in [13], in [14] and in assay [15].

Regarding `Clc1ccc(Cl)cc1`, the compound was classed as inactive in assay [1], in assay [2], in assay [3], in assay [4], in assay [5] and in assay [6]. Moreover, the outcome in [7], in assay [8], in assay [9], in assay [16], in assay [10] and in [11] was inactive. Further, the compound was classed as inactive in assay [12], in [13], in assay [14] and in assay [15].

Regarding `CCCCCCOC(=O)c1ccccc1C(=O)OCCCCCC`, the call in assay [1], in [3], in [4], in [6], in assay [7] and in [8] was inactive. The call in assay [9], in assay [11], in assay [12], in [13], in [17] and in [14] was inactive. Moreover, the compound was classed as inactive in assay [15]. In addition, the AC50 in [2] was 97.3 µM (active); in [5], 112 µM (active); in [10], 102 µM (active).

`CCCCCCCCCc1ccc(O)cc1`: the compound was called inactive in assay [1], in assay [2], in [3], in assay [4], in assay [5] and in assay [6]. The result in assay [7], in assay [8], in assay [9], in assay [16], in assay [10] and in assay [11] was inactive. The call in assay [12], in assay [13], in assay [17], in assay [14] and in assay [15] was inactive.

A word on the AC50: it is the concentration giving half of the maximal activity seen.
